Screening data (PubChem BioAssay)
ALOX12 inh: Primary qHTS assay for inhibitors of human arachidonate 12S-lipoxygenase (ALOX12): Round 2; actives 1.1% (n = 580,000); Potency, µM (titrated, usually from 108 µM), without a hit: at the highest dose activity change, negative = inhibition, usual class: inhibitors; Polyunsaturated fatty acid lipoxygenase ALOX12 (Homo sapiens), P18054; purified 12hLO, xylenol orange hydroperoxide absorbance; AID 1671190, 2021; further: on the % scale 0 is the no-effect control and ±100 the full control effect
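Purified human 12hLO at 150 nM in 25 mM Hepes, 0.01% Triton X-100, pH 7.0, preincubated 15 min at room temperature with compound. Reaction started with 40 uM arachidonic acid, 30 min at room temperature. Hydroperoxide measured by Fe-xylenol orange, 573/405 nm absorbance ratio.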
HP1b chromo inh: HTS for Inhibitors of HP1-beta Chromodomain Interactions with Methylated Histone Tails; Chromobox protein homolog 1 (Homo sapiens), P83916; AlphaScreen HP1-beta / biotin-H3K9me3 peptide binding; Potency, µM (titrated, usually from 114 µM), for the others: at the top dose activity change, negative = inhibition, most hits filed as inhibitors; actives 0.56% (n = 390,000); AID 540317, 2011; further: nearly all actives have a fitted effect of over 70% in size
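AlphaScreen: HP1-beta (50 nM) preformed 30 min with biotin-H3(1-18)K9me3 peptide (50 nM) in PBS pH 7.4, 0.01% Tween-20. Compound added for 30 min at RT, then streptavidin donor/nickel chelate acceptor beads (10 ug/mL) for 30 min.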
BAZ2B block: qHTS Assay for Inhibitors of BAZ2B | AlphaScreen BAZ2B-H3K14Ac peptide displacement | Bromodomain adjacent to zinc finger domain protein 2B (Homo sapiens), Q9UIF8 | actives 4.4% (n = 360,000) | AID 504333, 2011 | Potency, µM (highest dose often 114 µM), inactives show at the top dose activity change, negative = inhibition, most hits filed as inhibitors; further: on the % scale 0 is the no-effect control and ±100 the full control effect; nearly all actives have a fitted effect of over 60% in size
Target sequence (Q9UIF8 whole entry, looked up, the tested form may be a part): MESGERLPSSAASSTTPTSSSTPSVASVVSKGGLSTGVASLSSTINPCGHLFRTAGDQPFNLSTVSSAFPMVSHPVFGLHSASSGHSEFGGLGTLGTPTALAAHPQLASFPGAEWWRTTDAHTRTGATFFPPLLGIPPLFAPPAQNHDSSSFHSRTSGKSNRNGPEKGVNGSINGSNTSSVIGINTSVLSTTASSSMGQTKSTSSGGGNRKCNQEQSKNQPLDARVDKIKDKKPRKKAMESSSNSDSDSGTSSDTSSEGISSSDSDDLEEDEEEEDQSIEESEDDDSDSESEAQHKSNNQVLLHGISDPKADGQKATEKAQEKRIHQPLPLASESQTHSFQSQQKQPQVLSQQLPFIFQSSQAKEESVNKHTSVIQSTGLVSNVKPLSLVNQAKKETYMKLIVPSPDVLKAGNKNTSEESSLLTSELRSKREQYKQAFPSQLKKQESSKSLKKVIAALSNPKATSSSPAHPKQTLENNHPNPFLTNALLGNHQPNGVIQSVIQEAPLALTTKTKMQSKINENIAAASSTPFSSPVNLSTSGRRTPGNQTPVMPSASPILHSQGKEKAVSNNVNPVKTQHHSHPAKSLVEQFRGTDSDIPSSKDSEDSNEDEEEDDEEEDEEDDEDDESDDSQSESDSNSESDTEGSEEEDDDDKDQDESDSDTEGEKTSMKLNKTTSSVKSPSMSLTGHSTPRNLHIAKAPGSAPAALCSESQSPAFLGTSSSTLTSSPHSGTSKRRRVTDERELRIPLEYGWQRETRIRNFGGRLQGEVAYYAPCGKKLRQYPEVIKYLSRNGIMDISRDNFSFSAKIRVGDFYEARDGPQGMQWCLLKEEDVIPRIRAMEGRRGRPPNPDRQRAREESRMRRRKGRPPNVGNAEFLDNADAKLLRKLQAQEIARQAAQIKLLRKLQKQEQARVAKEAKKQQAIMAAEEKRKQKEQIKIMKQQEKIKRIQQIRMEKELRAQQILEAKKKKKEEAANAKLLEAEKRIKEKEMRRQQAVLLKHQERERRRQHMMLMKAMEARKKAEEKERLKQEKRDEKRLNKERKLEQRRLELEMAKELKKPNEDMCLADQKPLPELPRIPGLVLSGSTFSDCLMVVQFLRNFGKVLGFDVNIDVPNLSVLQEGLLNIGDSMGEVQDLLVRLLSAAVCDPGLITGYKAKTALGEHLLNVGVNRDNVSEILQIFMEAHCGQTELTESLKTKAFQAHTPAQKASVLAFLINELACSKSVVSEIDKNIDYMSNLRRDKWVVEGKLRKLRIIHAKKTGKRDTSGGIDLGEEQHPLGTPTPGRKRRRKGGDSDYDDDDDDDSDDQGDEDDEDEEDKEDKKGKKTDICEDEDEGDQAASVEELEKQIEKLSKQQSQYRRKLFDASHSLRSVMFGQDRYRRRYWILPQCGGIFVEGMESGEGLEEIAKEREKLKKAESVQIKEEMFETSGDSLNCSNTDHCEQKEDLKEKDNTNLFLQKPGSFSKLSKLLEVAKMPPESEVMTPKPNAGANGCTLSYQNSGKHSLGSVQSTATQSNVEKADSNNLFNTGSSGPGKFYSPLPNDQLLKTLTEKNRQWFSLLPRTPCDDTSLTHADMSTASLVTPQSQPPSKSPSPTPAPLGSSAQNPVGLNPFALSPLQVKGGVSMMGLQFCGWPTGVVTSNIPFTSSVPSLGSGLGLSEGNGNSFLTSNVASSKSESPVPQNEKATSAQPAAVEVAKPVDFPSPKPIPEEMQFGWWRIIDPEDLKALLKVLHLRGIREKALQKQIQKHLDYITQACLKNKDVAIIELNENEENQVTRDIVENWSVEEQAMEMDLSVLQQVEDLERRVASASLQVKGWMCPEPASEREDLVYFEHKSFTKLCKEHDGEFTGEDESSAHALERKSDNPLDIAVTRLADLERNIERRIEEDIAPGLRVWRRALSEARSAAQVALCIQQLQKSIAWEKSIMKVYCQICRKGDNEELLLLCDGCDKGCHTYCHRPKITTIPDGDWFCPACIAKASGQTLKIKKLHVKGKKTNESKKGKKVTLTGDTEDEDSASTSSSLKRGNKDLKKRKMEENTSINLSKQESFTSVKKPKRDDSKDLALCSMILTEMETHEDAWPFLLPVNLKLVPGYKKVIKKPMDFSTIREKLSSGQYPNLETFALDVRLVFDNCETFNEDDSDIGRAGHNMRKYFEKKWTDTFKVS
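BAZ2B (50 nM) with biotin-H3(5-23)K14Ac peptide (50 nM) in PBS pH 7.4, 0.01% Tween-20, preformed 30 min, then compound 30 min at room temperature; top concentration 110uM. AlphaScreen streptavidin donor/nickel chelate acceptor beads (10 ug/mL final), 20 min dark, signal read.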
JMJD2A Tudor: qHTS Assay for Inhibitors of JMJD2A-Tudor Domain. Lysine-specific demethylase 4A (Homo sapiens), O75164. actives 4.4% (n = 390,000). AID 504339, 2011. Potency, µM (highest dose often 114 µM), for inactives: top-dose activity change, negative = inhibition, most hits filed as inhibitors. AlphaScreen JMJD2A-Tudor / H3K4me3 peptide binding; further: on the % scale 0 is the no-effect control and ±100 the full control effect; nearly all actives have a fitted effect of over 50% in size
Sfp inh: qHTS Assay for Inhibitors of Bacillus subtilis Sfp phosphopantetheinyl transferase (PPTase); Biochemical Sfp PPTase activity, qHTS; Potency, µM, for inactives: largest response in the series, negative = inhibition, actives largely listed as inhibitors; actives 3.5% (n = 310,000);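 further: the enzyme is Sfp with the accession as filed and its product quenches rhodamine fluorescence; 0% = enzyme reaction without inhibitor and -100% = no enzyme wells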
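Sfp 15 nM + cpd, 15 min RT; start w/ rhodamine-CoA 5 uM, BHQ-2-YbbR 12.5 uM (final); 50 mM Hepes pH 7.6, 10 mM MgCl2, 0.01% NP-40, 0.01% BSA; read 525/598 nm at 0 and 30 min.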
G9a inh: qHTS Assay for Inhibitors of Histone Lysine Methyltransferase G9a; actives 8.8% (n = 350,000); G9a H3K9 monomethylation, AlphaScreen, 2 h; Potency, µM (series often up to 102 µM), for the others: at the top dose activity, negative = inhibition, usual class: inhibitors; Histone-lysine N-methyltransferase EHMT2 (Homo sapiens), Q96KQ7; further: on the % scale 0 is the no-effect control and ±100 the full control effect; nearly all actives have a fitted effect of over 75% in size
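G9a (20 nM) was preincubated 15 min with compound, then reacted 2 h at room temperature with 500 nM biotin-H3K9 peptide and 20 µM SAM. Monomethyl-H3K9 detected by AlphaScreen using anti-H3K9me1 antibody.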
The depositor's hits bear a star; i = inactive; ? = inconclusive; . = not tested or not shown; [ ] = remark or other dose. The list is not random: actives were taken first. Their share in the collection is about 8.7%. The call rests on the fitted dose curve; in most records, active means well fitted curve in the direction sought with a large enough effect; inconclusive means small, poorly fitted or top-dose-only effect, or another doubt; inactive means no such curve, though single readings can be large; an effect the other way counts as inactive or inconclusive. Potency means the concentration at half of the fitted maximal effect.

SMILES	ALOX12 inh	HP1b chromo inh	BAZ2B block	JMJD2A Tudor	Sfp inh	G9a inh
COc1ccc(C)cc1NS(=O)(=O)c1ccc(Br)s1	-2.1%	39.7%	0.3%	-7.9%	3.0%	18.6%[2.33 µM]
Cc1ccc(S(=O)(=O)N2CCN(C3CC4CCC3C4)CC2)cc1 (stereo not drawn)	?	31.6µM*	31.6µM*	14.1µM*	-26.9%	8.91µM*
Clc1ccc(-c2nnc(CSc3nnc(-c4cccs4)o3)o2)cc1	134.9%	30.8%	-0.9%	4.1%	6.6%	-34.4%[59 µM]
COc1ccc(-c2nc3c(n2O)CCc2c-3no[n+]2[O-])cc1	1.7%	-3.9%	-31.6%	-11.0%[11.4 µM]	13.6%	50.1µM*
N#Cc1cc2c(=O)n3ccccc3nc2n(Cc2ccco2)c1=NC(=O)c1ccco1	-25.9%	17.3%	-12.2%	?	39.8µM*	?
CCOC(=O)c1sc(NC(=O)Cc2ccccc2OC)nc1C	0.0%	-4.2%	-30.0%	-10.9%	-10.9%	39.8µM*
CCOc1ccccc1N1CCN(CC(=O)NC(=O)NCc2ccco2)CC1	0.0%	16.3%	-28.5%	-15.5%	7.1%	-7.4%
Cc1nc(NC(=O)CCl)sc1C(=O)N(C)C	-19.0%	39.9%	1.9%	-3.4%	3.7%	?
CN1/C(=C\C(=O)c2cccs2)Sc2ccccc21	?	163.5%	8.8%	27.3%	50.1µM*	11.9%
CC(C)C(=O)OCC(=O)Nc1ccc(N=Nc2ccccc2)cc1	-14.5%	?	39.8µM*	35.5µM*	-4.7%	44.7µM*
CC1(C)Cc2c(c(-c3ccco3)nc3sc4c(NCC5CCCO5)ncnc4c23)CO1 (stereo not drawn)	?	4.4%	5.3%	?	20µM*	-19.1%[59 µM]
O=C1CCSc2ccc(C(=O)NO)cc2N1	39.8µM*	.	.	.	.	.
CCOC(=O)c1cnc(Nc2ccc(F)cc2)c2ccccc12	-16.7%	.	.	.	.	.
COc1ccc(OC)c(NC(=O)COC(=O)CCc2nc3ccccc3c(=O)[nH]2)c1	?	27.0%	.	-7.5%	.	.
Cc1cccc(C)c1NC(=O)CN(C)C(=O)Cc1csc(-c2cccc(Br)c2)n1	1.0%	.	.	.	.	.
Cc1ccc(S(=O)(=O)NCC(=O)N/N=C/c2ccc(Cl)cc2)cc1	?	18.6%	31.9%	-14.8%	-2.3%	53.6%[59 µM]
O=C(c1ccccc1)c1ccc(OCC(=O)c2c[nH]c3ccccc23)cc1	-18.7%	.	.	.	.	.
Cc1ccc(C(=O)N2CCn3c4c(c5cc(C)ccc53)CCCC42)cc1 (stereo not drawn)	?	-21.7%	14.1µM*	?	.	11.2µM*
O=[N+]([O-])c1ccc(C2CN=C(Nc3ccccc3)S2)cc1 (stereo not drawn)	0.3%	0.0%	?	-29.7%	-2.8%	44.7µM*
O=C1N(CCc2ccccc2)c2ccccc2C1(O)c1c[nH]c2ccccc12 (stereo not drawn)	-7.6%	.	.	.	.	.
O=C(NC1CCCC1)C(c1ccncc1)N(Cc1ccccc1)C(=O)c1ccc(-c2ccccc2)[nH]1 (stereo not drawn)	-13.8%	-10.5%	44.7µM*	?	17.8µM*	-11.8%[59 µM]
COc1cc(C(=S)N2CCN(c3cccc(Cl)c3)CC2)ccc1O	44.7µM*	7.08µM*	44.7µM*	63.1µM*	10µM*	-4.9%[0.501 µM]
O=C(Nc1ccc(C(F)(F)F)cc1)c1ccc2ncsc2c1	?	27.7%	2.2%	-0.7%	79.4µM*	?
CC(=O)c1cc2c(cc1NC(=O)CN1CCCCCCC1)OCO2	?	?	50.1µM*	?	-25.1%	10µM*
CC(=O)OCCOc1nc(NC(C)C)nc(NC(C)C)n1	-5.8%	10.2%	-2.3%	79.4µM*	15.4%	?
SMILES	ALOX12 inh	HP1b chromo inh	BAZ2B block	JMJD2A Tudor	Sfp inh	G9a inh
CCOc1cc(CNCc2ccccc2)ccc1OCc1ccc(Cl)cc1	?	71.7%	13.4%	0.0%	-27.3%	-12.8%[2.33 µM]
N#CC(c1cccc(Cl)c1)c1ccc2c(C(F)(F)F)cc(C(F)(F)F)nc2n1 (stereo not drawn)	5.5%	10µM*	10µM*	28.2µM*	-2.4%	14.1µM*
Cc1onc(C(=O)NC2CCc3n[nH]c(=O)n3CC2)c1COc1ccccc1 (stereo not drawn)	17.7%	.	.	.	.	.
COc1cc(C(=S)N2CCN(c3ccccc3Cl)CC2)cc(O)c1O	?	11.2µM*	50.1µM*	31.6µM*	35.5µM*	1.78µM*
CN(C)CCCOC(=O)c1ccc(Cl)cc1	7.1%	42.8%	-5.5%	7.3%	-7.5%	-35.7%[12.7 µM]
COc1ccc(N2CCN(C(=O)c3ccc(CS(=O)Cc4ccc(Cl)cc4)o3)CC2)cc1 (stereo not drawn)	11.1%	-6.3%	?	?	1.1%	50.1µM*
CN1C(=O)c2ccc(NC(=O)C[C@H]3NC(=O)c4ccccc4NC3=O)cc2C1=O	-5.4%	.	.	.	.	.
CCOc1ccc(/C=C(/C#N)c2nc3ccccc3[nH]2)cc1OC	-26.5%	.	.	.	.	.
COc1cc(-c2ccccc2)nc2ccccc12	18.9%	103.6%	53.1%	55.2%	0.4%	-20.0%[59 µM]
COCC(=O)N(C1CCOCC1)C1CCN(C(=O)c2cccnc2C)CC1	25.9%	.	.	.	.	.
S=C(Nc1ccc(Oc2ccccc2)cc1)NC1CCCCC1	?	16.5%	-7.1%	-15.8%	-4.5%	-4.4%[59 µM]
COC(=O)c1cc(NS(=O)(=O)c2ccc(N3CCCCC3)c([N+](=O)[O-])c2)cc(C(=O)OC)c1	i	-28.2%	?	?	8.0%	?
CC(=O)c1cc(-c2ccccc2)n(CC(=O)N2CCCC2)c1C	6.4%	-3.4%	56.2µM*	-17.4%	4.8%	?
O=C(NO)c1ccccc1O	?	53.3%	?	-24.8%	-4.9%	2µM*
CS(=O)(=O)N(Cc1cccnc1)C1CN(C(=O)CC2CCCCC2)C1	27.7%	.	.	.	.	.
Cc1ccnc2nc(C(=O)OCC(=O)c3ccc(NC(=O)CC(C)C)cc3)nn12	-11.9%	-21.2%	.	?	.	.
CCOc1ccc(NC(=O)CCNC(=O)Cn2cnc3ccccc3c2=O)cc1	-2.3%	14.0%	-9.2%	0.0%	7.9%	-3.0%
